# Several values for one entry are separate records, joined by “and”; a condition that tells them apart may be missing. Equal values may be shown once. About 1,500 (0.45%) of roughly 330,000 compounds were called active. Roughly 6% stayed inconclusive and do not appear here. The call rests on the fitted dose curve; tested in A549 cells. Only a selection was taken, and actives are over-represented in it overall. Some compounds were tested as several samples or in several runs, with calls that do not always agree.
# Experiment: qHTS for Stage-Specific Inhibitors of Vaccinia Orthopoxvirus: Venus Reporter Primary qHTS; further: nearly all actives have a fitted effect of over 30% in size
# Details: Vaccinia virus Venus reporter expression, fluorescence; series mostly up to 36.5 µM; activity change, negative = inhibition: at the top concentration
# On the % scale 0 is the no-effect control and ±100 the full control effect; potency means the concentration at half of the fitted maximal effect.
Structure (SMILES),"activity change, negative = inhibition",Potency
Cc1csc(NCC(=O)c2c[nH]c3ccccc23)n1,-23% (inactive),–
CC(C)(C)CC(C)(C)NCC(O)COCCOc1ccc(Br)cc1 (stereo not given),–,10 µM (active)
OCCCNc1nccc(-c2cc(Nc3cccc(Cl)c3)ncn2)n1,–,0.891 µM (active)
O=c1[nH]c(NCCO)nnc1Cc1ccc(Cl)cc1,1.34% (inactive),–
O=C(c1ccc(C(F)(F)F)cc1)N1CCC(=O)N([C@H](COCc2ccccc2)Cc2ccccc2)CC1,-11.3% (inactive),–
CS(=O)c1ccc(/C=C2\C=Cc3ccccc32)cc1 (stereo not given),3.52% (inactive),–
CC(=CCOc1ccc2ccc(=O)oc2c1)C1=CC(=O)C(C)(C)O1,–,3.55 µM (active)
CCCCCn1nnnc1C1c2ccccc2C(=O)N1Cc1ccco1 (stereo not given),0.846% (inactive),–
COc1cc(/C=C2\Oc3ccc(C#Cc4ccc(O)cc4)cc3C2=O)cc(OC)c1,–,8.91 µM (active)
N#Cc1c(Cl)c(Cl)c(Cl)c(C#N)c1Cl,–,inactive and 14.1 µM (active)
Cc1ccc(-c2nc3c(C)cc(Br)cn3c2Cc2ccccc2)cc1,-17% (inactive),–
O=C(NCc1ccccc1)C(c1ccc(F)cc1)N1CCN(C(=O)C2CCCO2)CC1 (stereo not given),-11.6% (inactive),–
CC1=C(C(=O)Nc2ccccc2)SCCO1,-8.62% (inactive),–
COc1ccc(NC(=O)c2cnc(NS(=O)(=O)c3ccccc3)nc2)cc1,-3.79% (inactive),–
N#Cc1ccc(C(C(=O)NCc2ccccc2)n2c(=O)c(-c3ccco3)nc3ccccc32)cc1 (stereo not given),-0.43% (inactive),–
C#CCOCCOCCOCCNc1nc(N2CCN(C(=O)CCCCCCCCCCNC(=O)[C@H](CCCCN)n3cc(C)nn3)CC2)nc(N2CCN(C(=O)CCCCCCCCCCNC(=O)[C@H](CO)n3cc(CCCSC)nn3)CC2)n1,–,7.94 µM (active)
Cc1[nH]c(=O)c(C(=O)/C=C/c2ccccc2)c2c1CCCC2,–,6.31 µM (active)
CCCCCCCCCCOC(=O)Cn1c(COc2cccc(OC)c2)[n+](C)c2ccccc21,–,11.2 µM (active)
CC1(C(=O)O)CCCN(C(=O)/C=C/c2ccccc2)C1 (stereo not given),-5.44% (inactive),–
CCC(C)CN1C(=O)CSCC1(C)C(=O)NCc1ccccc1 (stereo not given),-10.8% (inactive),–
CCOc1ccc(/C=N/NC(N)=S)cc1,–,1 µM (active)
CN(C)c1ccc(/C=N\Nc2ccc([N+](=O)[O-])cc2[N+](=O)[O-])cc1Cl,-16.2% (inactive),–
CN(C)C1=C2C=CC=CC2/C(=C2/C=Cc3ccccc32)C=C1 (stereo not given),-11.3% (inactive),–
CCc1nc2c(OCc3cccc(OC)c3)cccn2c1N(C)C(=O)C(C)C,-15.6% (inactive),–

Structure (SMILES),"activity change, negative = inhibition",Potency
CCCc1nc2sc3c(c2c(=O)n1NC(=O)CCCl)CCCC3,–,7.94 µM (active)
COc1ccc(OC)c(Cc2cnc3nc(N)nc(N)c3c2C)c1,–,1.12 µM (active)
CCOC(=O)[C@]12CCCC=C1N(Cc1ccc3c(c1)OCO3)C(=O)[C@H](CC(=O)N1CCN(C(=O)c3ccco3)CC1)C2,-3.23% (inactive),–
c1cncc(CNCCc2c[nH]c3ccccc23)c1,-2.23% (inactive),–
C=CC[C@@H](CC(=O)N[C@H](CO)Cc1ccccc1)C(=O)N[C@@H](COC(=O)[C@@H](CC=C)Cc1ccc(F)cc1)Cc1c[nH]c2ccccc12,-9.16% (inactive),–
C#CCOCCOCCOCCNc1nc(N2CCN(C(=O)[C@H](C(C)C)n3cc(CCO)nn3)CC2)nc(N2CCN(C(=O)[C@H]([C@@H](C)CC)n3cc(CCCN=C(N)N)nn3)CC2)n1,-7.34% (inactive),–
Cc1cccc(C)c1NC(=O)CN1CCN(c2ccc(F)cc2)CC1,9.83% (inactive),–
Cc1cccc(NC(=O)c2nnn(-c3cccc(C(F)(F)F)c3)c2N)c1,-9.05% (inactive),–
Cc1nc2c(OCc3ccc(Cl)cc3)cccn2c1N(C)Cc1cccs1,-19.4% (inactive),–
COc1cc(CNc2ncnc3c2ncn3[C@H]2CN(Cc3cccs3)C[C@@H](CO)O2)cc(OC)c1OC,-6.64% (inactive),–
CC(=O)c1ccc(-c2cnc3c(NC=O)cc(-c4cccc(NS(C)(=O)=O)c4)cn23)cc1,–,11.2 µM (active)
C=C(C)C(=O)O[C@H]1C/C(C)=C\C(=O)/C=C(\C)[C@H](O)[C@@H]2OC(=O)C(=C)[C@@H]21,–,10 µM (active)
CC(C)CNc1ncnc2c1cnn2Cc1ccc(Cl)cc1,-9.44% (inactive),–
COc1ccc(S(=O)(=O)NCCc2c[nH]c3ccccc23)cc1OC,1.43% (inactive),–
COc1ccccc1Cc1c(-c2ccc(Cl)cc2)nc2c3ccccc3ccn12,-4.99% (inactive),–
O=c1c(-c2cccc(Cl)c2)c[nH]n1-c1ccccc1,-15.6% (inactive),–
Cc1ccc(NC(=S)NC(=O)c2ccc(-c3ccccc3)cc2)cc1,-10.3% (inactive),–
CC=CCn1c(SCCCc2ccccc2)nc2c1c(=O)[nH]c(=O)n2C,-14.7% (inactive),–
N=C1c2ccccc2-c2ccccc21,-6.01% (inactive),–
CCCCC[C@H](C)N1C[C@@H](COCc2ccccc2)Oc2cc(N3CC[C@@H](N(C)C)C3)ccc2S1(=O)=O,-10.3% (inactive),–
COC(=O)c1ccc2nc(-c3ccc(C)cc3)c(Cc3ccc(OC)cc3C)n2c1,-2.33% (inactive),–
CCOc1cc(C=NNC(=O)CCCC(=O)NN=Cc2ccc(O)c(OCC)c2)ccc1O,4.08% (inactive),–
CSc1ncc(Sc2ccccc2)c(C(=O)O)n1,2.49% (inactive),–
NC(c1ccccc1)c1csc(NC(=O)Nc2cccc(C(F)(F)F)c2)n1 (stereo not given),–,11.2 µM (active)

Structure (SMILES),"activity change, negative = inhibition",Potency
CCOP(=O)(OCC)C(Cc1ccccc1)N=C(c1ccccc1)c1ccccc1 (stereo not given),11.1% (inactive),–
COc1ccc(-c2coc3c(C(=O)NC(C)C)cccc23)c(C)c1,-4.73% (inactive),–
CCCC[C@@H]1CN=C(N)N1CCc1cccc(F)c1,-11.5% (inactive),–
Cc1ccc(C)c(-n2c(SCC(=O)O)nc3sc4c(c3c2=O)CCCC4)c1,-18.6% (inactive),–
CCCCCCCNc1ccc(/C=C/c2ccnc3ccccc23)cc1,14.6% (inactive),–
CN(N=O)c1ccc(C=C2c3ccccc3-c3ccccc32)cc1,-10.5% (inactive),–
C/C(=N\NC(=O)Cc1ccc(Br)cc1)c1cccnc1,-10.3% (inactive),–
CCCCC(=O)N/N=C/c1c(O)n(CC)c(=S)n(CC)c1=O,–,12.6 µM (active)
CC1(C(=O)Nc2ccc3c(c2)OCCO3)CCN1C(=O)Cc1cc(F)ccc1F (stereo not given),-1.79% (inactive),–
CC(C)C[C@H](CO)Nc1nc(N(C)c2cccc(Cl)c2)c2ncn(C(C)C)c2n1,-28.6% (inactive),–
CN(Cc1ccccc1)c1ccc(/C=C/c2ccnc3ccccc23)cc1,-10.8% (inactive),–
CCOc1ccc(/C=N\NC(=O)c2c(C)nc3cc(C)ccn23)cc1,-16.5% (inactive),–
COC(=O)C1=CN(c2c(C)cc(C)cc2C)C(N)=C(C#N)C1c1cccc(F)c1 (stereo not given),-25.6% (inactive),–
CCC(C)N1C(=O)S/C(=C/c2ccc(Sc3nc4ccccc4[nH]3)o2)C1=O (stereo not given),–,11.2 µM (active)
Cc1cc(/C=C2/SC(=O)N(CC(=O)N3CCCC3)C2=O)ccc1N1CCOCC1,-17.6% (inactive),–
C[C@@]12CCC3C(CC[C@@H]4CC(O)CC[C@@]34C)C1CCC2O (stereo not given in full),0% (inactive),–
Cc1c(Cl)c([N+](=O)[O-])nn1CCCC(=O)Nc1cc(Cl)ccc1Cl,-17.6% (inactive),–
COC(=O)C1(C(=O)OC)C/C=C\CN(S(=O)(=O)c2ccccc2[N+](=O)[O-])CCC1,5.58% (inactive),–
COc1cccc(OCc2nnc3n2N=C(c2ccccc2)C(CC(=O)O)S3)c1 (stereo not given),-0.775% (inactive),–
CC(=O)Nc1ccc(-c2csc(NC=C3C(=O)OC(C)(C)OC3=O)n2)cc1,–,4.47 µM (active)
Cc1ccc(Cc2c(-c3ccco3)nc3ccc(Cl)cn23)cc1,4.2% (inactive),–
COc1ccc2c(c1)NC(=O)C2CC(=O)N1CCOc2c(cc(-c3cnc4ccccc4c3)cc2OC)C1 (stereo not given),-10.6% (inactive),–
O=c1[nH]c(N2CCN(Cc3ccc4c(c3)OCO4)CC2)nc2c1CCCC2,-2.01% (inactive),–
COC(=O)NC1(C(F)(F)F)NC(=O)N(C2CCCCC2)C1=O (stereo not given),-9.65% (inactive),–

Structure (SMILES),"activity change, negative = inhibition",Potency
CC(=O)c1cccc(-c2cnc3c(NC=O)cc(-c4ccc(N(C)C)cc4)cn23)c1,19.6% (inactive),–
Cc1ccccc1Cn1c(C)c(C(=O)NCc2cccc(C(F)(F)F)c2)sc1=O,-8.3% (inactive),–
Cc1ccc(C(=O)O)cc1NC(=O)c1ccc(Cn2nc(C)c(Cl)c2C)o1,-7.79% (inactive),–
COc1ccc(-c2nc(=N)sn2-c2ccccc2)cc1,-26.5% (inactive),–
Nc1ncn(C2OC(CO)C(O)C2O)c(=O)n1 (stereo not given),–,10 µM (active)
Cc1c(Cl)c([N+](=O)[O-])nn1Cc1ccc(C(=O)N/N=C\c2cc(Cl)ccc2O)o1,–,5.62 µM (active)
COC(=O)c1ccc(COc2ccc(/C=N/NC(=O)C(=O)Nc3ccc(OC)cc3)cc2OC)o1,4.27% [at 7.34 µM] (inactive),–
COc1ccc(C2=Nc3ccccc3NC(=O)C2N(C(=O)c2cc3ccccc3[nH]2)c2ccccc2)cc1 (stereo not given),9.83% (inactive),–
O=C(NCc1ccc(F)cc1)c1cc(C2CCCCN2C(=O)C2CCCCC2)on1 (stereo not given),-14.1% (inactive),–
CCCc1ccc(C(O)c2ncc(-c3cccc(OC)c3)[nH]2)cc1 (stereo not given),-7.29% (inactive),–
COC1CC(OC2CC[C@@]3(C=O)C4CC[C@]5(C)C(C6=CC(=O)OC6)CC[C@@]5(O)C4CC[C@]3(O)C2)OC(C)C1O (stereo not given in full),–,0.282 µM (active)
O=S1(=O)CC(N2CCN(Cc3ccccc3F)CC2)CN1Cc1cn(Cc2ccccc2)nn1 (stereo not given),-1.01% (inactive),–
CN(C(=N)N)c1ccc(/C=C2\C=Cc3ccccc32)cc1,-17.4% (inactive),–
COc1ccc(C(C(=O)Nc2c(C)cccc2C)N2CCN(c3ccc(C)cc3)CC2)cc1 (stereo not given),-3.04% (inactive),–
COc1ccc(Cc2nnc(SCC(=O)c3cccc([N+](=O)[O-])c3)n2C)cc1,-7.6% (inactive),–
COc1ccc(-c2nc3ccc(Br)cn3c2Cc2ccc(C)cc2)cc1OC,-0.743% (inactive),–
CCCCc1c(-c2ccc(Cl)cc2)ncn1CCc1ccccc1OC,-26.6% (inactive),–
O=C(CCC(=O)N/N=C/c1ccc(Br)o1)N/N=C/c1ccc(Br)o1,-3.51% (inactive),–
COc1c(Cl)cc(Cl)cc1C(=O)Nc1cccc2cccnc12,0.266% (inactive),–
O=C1NC[C@H](Cc2ccc(O)cc2)N(C[C@H]2CCCN2C[C@H](Cc2ccccc2)N2C[C@H](Cc3ccccc3)N(CCc3ccccc3)C(=O)C2=O)C1=O,-2.33% (inactive),–
COc1cc(C(O)c2nc(-c3cnn(C)c3)cs2)ccc1F (stereo not given),4.96% (inactive),–
COc1cccc(CNCCc2c[nH]c3ccccc23)c1OCc1ccccc1F,–,10 µM (active)
Cc1cc(Br)cn2c(Cc3ccccc3C(F)(F)F)c(C3CCCCC3)nc12,-2.66% (inactive),–
